From PubChem BioAssay (EPA / NIEHS)
Records with an inconclusive call do not appear. Some compounds were tested as several samples or in several runs, with calls that do not always agree. The source made the active and inactive calls. Rule for the calls, unless noted: active = hit-call score of the fitted dose curve at least 0.9, where 1 is the maximum; inconclusive = response in the unintended direction; inactive = score below 0.9.

Columns and labels:
[1] = molecular target: Bile acid receptor (Homo sapiens) (UniProt Q96RI1); test: ATG_FXR_TRANS: Attagene TRANS-FACTORIAL HepG2 Assay for Farnesoid X Receptor (FXR) (AID 2282979); details: HepG2 Attagene TRANS FXR-GAL4 reporter transcription;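 note: hits raise reporter mRNA above DMSO so AC50 marks FXR activation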
Method in brief: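 Read-out: fluorescent reporter transcripts quantified by capillary electrophoresis after RT-PCR of total RNA. Source cells were HepG2 transiently carrying chimeric NR-GAL4 plus GAL4-UAS reporter units, dosed 24 h. Activity fitted upward relative to DMSO baseline.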

[2] = molecular target: Oxysterols receptor LXR-alpha (Homo sapiens) (UniProt Q13133); test: ATG_LXRa_TRANS: Attagene TRANS-FACTORIAL HepG2 Assay for human Liver X Receptor alpha (LXRa) (AID 2282980); details: HepG2 Attagene TRANS reporter, LXRa transactivation
Method in brief: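 Read-out: reporter transcript levels by RT-PCR plus capillary electrophoresis, fluorescence intensity. Transiently transfected HepG2, exogenous NR-GAL4 chimera, GAL4-UAS reporters; 24 h compound exposure. Activity = increase over DMSO negative control.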

[3] = molecular target: Oxysterols receptor LXR-beta (Homo sapiens) (UniProt P55055); test: ATG_LXRb_TRANS: Attagene TRANS-FACTORIAL HepG2 Assay for human Liver X Receptor beta (LXRb) (AID 2282981); details: HepG2 Attagene TRANS GAL4-LXRb reporter, mRNA
Method in brief: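 Gain-of-signal mRNA reporter endpoint, DMSO as negative control. Transiently transfected HepG2 cells carrying the NR-Gal4 chimera and GAL4-UAS reporter units were treated 24 h; transcripts quantified by RT-PCR and capillary electrophoresis fluorescence.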

[4] = molecular target: Hepatocyte nuclear factor 4-alpha (Homo sapiens) (UniProt P41235); test: ATG_HNF4a_TRANS: Attagene TRANS-FACTORIAL HepG2 Assay for human Hepatocyte Nuclear Factor 4 alpha (HNF4a) (AID 2282982); details: HepG2 HNF4a transactivation reporter, mRNA readout
Method in brief: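 Gain-of-signal mRNA induction, relative to DMSO vehicle, was read after 24 h compound treatment of HepG2 cells bearing transfected GAL4-UAS reporters. Detection used RT-PCR, 6-FAM primer extension and capillary electrophoresis.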

[5] = ATG_M_32_TRANS: Attagene TRANS-FACTORIAL HepG2 Assay for M32 Transcription Factor (Internal Marker) (AID 2282984); details: HepG2 Attagene TRANS M32 internal marker reporter;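 note: transcript level of a background control reporter unit measured by RT-PCR and capillary electrophoresis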
Method in brief: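 Capillary electrophoresis of 6-FAM-labelled reporter fragments gives the signal; data fitted for gain over DMSO negative control. Source: HepG2 cells bearing transient multiple reporter transcription units, 24 h exposure.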

[6] = molecular target: Nuclear receptor subfamily 4 group A member 2 (Homo sapiens) (UniProt P43354); test: ATG_NURR1_TRANS: Attagene TRANS-FACTORIAL HepG2 Assay for human Nuclear Receptor Related Protein 1 (NURR1) (AID 2282985); details: HepG2 Attagene TRANS reporter, mRNA readout
Method in brief: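 HepG2 / transient MRTU transfection / 24 h compound exposure / RT-PCR + CE fluorescence of reporter mRNA / gain-of-signal vs DMSO.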

[7] = molecular target: Transcriptional activator Myb (Homo sapiens) (UniProt P10242); test: ATG_Myb_CIS: Attagene CIS-FACTORIAL HepG2 Assay for human Myeloblastosis (Myb) Proto-Oncogene Transcription Factor (AID 2282986; active = hit-call score of the fitted dose curve at least 0.9, where 1 is the maximum; inactive = score below 0.9); details: HepG2 Attagene CIS-FACTORIAL Myb reporter transcription; actives raise or lower the signal
Method in brief: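 HepG2, transient MRTU transfection (cis-element promoters, endogenous TF activity), 24 h compound exposure. Readout: reporter mRNA via RT-PCR, 6-FAM labeling, HpaI digest, capillary electrophoresis. Gain/loss fit vs DMSO.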

[8] = molecular target: Nuclear respiratory factor 1 (Homo sapiens) (UniProt Q16656); test: ATG_NRF1_CIS: Attagene CIS-FACTORIAL HepG2 Assay for human Nuclear Respiratory Factor 1 (NRF1) Orphan Gene (AID 2282987; active = hit-call score of the fitted dose curve at least 0.9, where 1 is the maximum; inactive = score below 0.9); details: HepG2 NRF1 cis-element reporter, Attagene multiplex; actives raise or lower the signal
Method in brief: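 Endogenous NRF1-driven reporter transcription measured in transiently transfected human HepG2 liver cells. Readout: reporter mRNA by RT-PCR and capillary electrophoresis with fluorescence detection, 24 h post-dosing. Gain or loss of signal fitted relative to DMSO baseline.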

[9] = ATG_NFI_CIS: Attagene CIS-FACTORIAL HepG2 Assay for human Nuclear Factor I (NFI) (AID 2282989; active = hit-call score of the fitted dose curve at least 0.9, where 1 is the maximum; inactive = score below 0.9); details: HepG2 cis-regulatory reporter, NFI response element transcription; actives raise or lower the signal
Method in brief: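 Transfected HepG2 liver cells, exposed 24 h, supplied total RNA for oligo(dT) reverse transcription and reporter-specific PCR. Labelled, HpaI-cut fragments were sized by capillary electrophoresis; DMSO set the baseline for bidirectional fitting.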

[10] = ATG_M_06_TRANS: Attagene TRANS-FACTORIAL HepG2 Assay for M06 Transcription Factor (Internal Marker) (AID 2282983); details: HepG2 Attagene TRANS M06 internal marker reporter
Method in brief: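 After a 24 h chemical treatment of transfected HepG2, RNA underwent DNase I treatment, reverse transcription and reporter-specific PCR; labelled, HpaI-digested products were sized by capillary electrophoresis. Signal increase relative to DMSO defined activity.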

Measured: AC50

Chain of Bile acid receptor (Homo sapiens) (Q96RI1 whole entry, looked up, the tested form may be a part): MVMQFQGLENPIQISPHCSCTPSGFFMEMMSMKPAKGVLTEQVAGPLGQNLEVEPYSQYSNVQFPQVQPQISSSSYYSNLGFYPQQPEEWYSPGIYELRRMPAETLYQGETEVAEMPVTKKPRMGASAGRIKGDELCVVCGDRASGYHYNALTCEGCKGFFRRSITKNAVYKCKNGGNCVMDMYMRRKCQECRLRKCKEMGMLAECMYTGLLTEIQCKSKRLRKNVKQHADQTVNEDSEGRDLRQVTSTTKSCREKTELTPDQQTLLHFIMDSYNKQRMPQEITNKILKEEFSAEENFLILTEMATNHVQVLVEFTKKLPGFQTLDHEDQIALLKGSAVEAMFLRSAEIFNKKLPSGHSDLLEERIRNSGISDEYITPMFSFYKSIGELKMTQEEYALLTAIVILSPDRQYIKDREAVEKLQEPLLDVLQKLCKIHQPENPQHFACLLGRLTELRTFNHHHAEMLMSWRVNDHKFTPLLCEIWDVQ
Chain of Hepatocyte nuclear factor 4-alpha (Homo sapiens) (P41235 whole entry, looked up, the tested form may be a part): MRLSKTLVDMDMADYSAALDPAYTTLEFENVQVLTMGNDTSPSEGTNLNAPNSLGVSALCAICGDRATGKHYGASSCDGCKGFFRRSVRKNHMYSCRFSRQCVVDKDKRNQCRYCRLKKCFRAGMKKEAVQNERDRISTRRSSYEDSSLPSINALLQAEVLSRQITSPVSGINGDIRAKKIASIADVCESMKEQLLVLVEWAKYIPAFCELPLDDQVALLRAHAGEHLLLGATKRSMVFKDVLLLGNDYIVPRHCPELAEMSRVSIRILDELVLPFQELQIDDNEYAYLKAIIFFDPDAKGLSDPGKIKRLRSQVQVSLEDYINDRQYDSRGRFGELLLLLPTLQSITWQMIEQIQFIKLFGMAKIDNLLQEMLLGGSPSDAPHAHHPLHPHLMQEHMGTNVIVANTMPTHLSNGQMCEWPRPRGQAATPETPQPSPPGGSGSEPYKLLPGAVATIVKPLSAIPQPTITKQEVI
Chain of Oxysterols receptor LXR-beta (Homo sapiens) (P55055 whole entry, looked up, the tested form may be a part): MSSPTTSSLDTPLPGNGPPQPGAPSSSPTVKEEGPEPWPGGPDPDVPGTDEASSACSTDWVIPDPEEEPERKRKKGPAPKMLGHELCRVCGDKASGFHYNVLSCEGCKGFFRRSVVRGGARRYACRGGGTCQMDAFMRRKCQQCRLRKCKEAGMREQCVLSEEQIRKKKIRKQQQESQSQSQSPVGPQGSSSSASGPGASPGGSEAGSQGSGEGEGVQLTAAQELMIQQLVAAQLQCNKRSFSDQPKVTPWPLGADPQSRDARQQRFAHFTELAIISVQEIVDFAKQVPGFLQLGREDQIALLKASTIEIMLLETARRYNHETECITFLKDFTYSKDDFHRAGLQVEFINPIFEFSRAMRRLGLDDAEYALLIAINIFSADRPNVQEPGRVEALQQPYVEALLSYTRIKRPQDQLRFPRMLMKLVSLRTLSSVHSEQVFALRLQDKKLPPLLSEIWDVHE
Chain of Oxysterols receptor LXR-alpha (Homo sapiens) (Q13133 whole entry, looked up, the tested form may be a part): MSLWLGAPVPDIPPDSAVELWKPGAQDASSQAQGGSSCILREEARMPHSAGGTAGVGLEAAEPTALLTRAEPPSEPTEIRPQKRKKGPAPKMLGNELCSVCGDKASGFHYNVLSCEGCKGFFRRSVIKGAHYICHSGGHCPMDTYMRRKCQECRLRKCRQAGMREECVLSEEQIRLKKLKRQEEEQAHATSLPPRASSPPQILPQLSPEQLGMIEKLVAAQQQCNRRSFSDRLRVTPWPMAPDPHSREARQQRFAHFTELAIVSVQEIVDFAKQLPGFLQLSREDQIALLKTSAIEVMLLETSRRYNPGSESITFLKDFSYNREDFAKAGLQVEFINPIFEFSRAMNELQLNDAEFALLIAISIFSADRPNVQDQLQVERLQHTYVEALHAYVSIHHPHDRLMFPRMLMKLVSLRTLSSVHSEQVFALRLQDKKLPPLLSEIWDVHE
Chain of Nuclear respiratory factor 1 (Homo sapiens) (Q16656 whole entry, looked up): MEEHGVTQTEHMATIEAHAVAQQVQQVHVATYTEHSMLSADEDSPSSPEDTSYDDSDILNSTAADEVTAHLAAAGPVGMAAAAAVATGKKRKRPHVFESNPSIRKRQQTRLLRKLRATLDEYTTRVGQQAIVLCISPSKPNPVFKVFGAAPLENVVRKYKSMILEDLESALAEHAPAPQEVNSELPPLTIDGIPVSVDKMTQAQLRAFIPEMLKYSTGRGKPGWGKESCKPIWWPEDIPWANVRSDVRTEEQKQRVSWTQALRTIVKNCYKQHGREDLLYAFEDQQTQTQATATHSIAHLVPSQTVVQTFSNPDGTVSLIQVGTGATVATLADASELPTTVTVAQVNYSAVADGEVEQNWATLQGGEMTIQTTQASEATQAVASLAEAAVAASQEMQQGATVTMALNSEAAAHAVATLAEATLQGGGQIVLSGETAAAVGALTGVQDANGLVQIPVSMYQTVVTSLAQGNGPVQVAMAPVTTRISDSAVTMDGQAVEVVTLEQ
Chain of Nuclear receptor subfamily 4 group A member 2 (Homo sapiens) (P43354 whole entry, looked up): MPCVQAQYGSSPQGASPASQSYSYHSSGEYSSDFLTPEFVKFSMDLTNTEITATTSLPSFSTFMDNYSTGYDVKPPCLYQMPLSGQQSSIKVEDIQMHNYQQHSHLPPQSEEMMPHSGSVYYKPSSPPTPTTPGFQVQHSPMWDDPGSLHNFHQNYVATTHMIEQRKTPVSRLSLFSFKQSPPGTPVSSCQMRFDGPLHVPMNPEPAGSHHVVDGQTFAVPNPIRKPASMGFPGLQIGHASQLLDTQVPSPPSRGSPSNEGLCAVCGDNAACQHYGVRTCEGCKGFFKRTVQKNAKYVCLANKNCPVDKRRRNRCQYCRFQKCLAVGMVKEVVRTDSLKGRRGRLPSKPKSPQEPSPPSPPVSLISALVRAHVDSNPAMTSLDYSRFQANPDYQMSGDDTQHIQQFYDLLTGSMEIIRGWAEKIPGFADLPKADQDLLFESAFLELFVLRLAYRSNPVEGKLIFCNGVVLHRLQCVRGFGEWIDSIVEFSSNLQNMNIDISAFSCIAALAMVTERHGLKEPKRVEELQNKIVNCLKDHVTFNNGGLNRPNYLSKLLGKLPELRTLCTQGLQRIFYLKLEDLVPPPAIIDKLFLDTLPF
Chain of Transcriptional activator Myb (Homo sapiens) (P10242 whole entry, looked up): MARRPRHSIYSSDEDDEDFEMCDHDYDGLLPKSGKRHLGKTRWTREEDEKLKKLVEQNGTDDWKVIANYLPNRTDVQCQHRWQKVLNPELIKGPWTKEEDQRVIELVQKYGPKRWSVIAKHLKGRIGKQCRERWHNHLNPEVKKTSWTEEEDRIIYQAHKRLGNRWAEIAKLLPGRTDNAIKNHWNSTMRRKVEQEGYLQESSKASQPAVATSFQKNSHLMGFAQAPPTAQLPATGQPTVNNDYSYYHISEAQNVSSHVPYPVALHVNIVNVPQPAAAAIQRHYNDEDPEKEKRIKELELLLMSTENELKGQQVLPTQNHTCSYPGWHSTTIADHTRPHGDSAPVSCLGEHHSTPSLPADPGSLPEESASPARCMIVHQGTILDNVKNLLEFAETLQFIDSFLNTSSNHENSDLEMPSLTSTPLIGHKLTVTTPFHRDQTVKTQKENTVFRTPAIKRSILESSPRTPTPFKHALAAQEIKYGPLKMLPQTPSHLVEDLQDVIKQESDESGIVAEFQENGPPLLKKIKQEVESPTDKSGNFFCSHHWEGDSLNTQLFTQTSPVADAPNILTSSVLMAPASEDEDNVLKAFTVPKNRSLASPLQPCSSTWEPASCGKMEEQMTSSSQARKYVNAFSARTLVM

CN(C)CCN(C)C
not listed: [10]
inactive: all other assays above

Cc1cc(C(C)(C)c2ccc(O)c(C)c2)ccc1O
active: [1] 4.72 µM | [6] 69.3 µM | [7] 89.7 µM
not listed: [2]
inactive: all other assays above

c1ccc(-c2cccc(-c3ccccc3)c2)cc1
active: [6] 27.8 µM
not listed: [4] | [5] | [10]
inactive: all other assays above

C[N+](C)(C)Cc1ccccc1
not listed: [6] | [10]
inactive: all other assays above

CC(C)(C)c1cc([N+](=O)[O-])cc(C(C)(C)C)c1O
active: [6] 12.4 µM
not listed: [3] | [5] | [10]
inactive: all other assays above

CNC(=O)N(C)c1nc2ccccc2s1
not listed: [4] | [7] | [8]
inactive: all other assays above

Cc1cccc(C)c1NC(=O)CN1CCCC1=O
inactive: [1] | [2] | [10] | [7] | [8] | [9]

O=NN1CCCCCC1
not listed: [2]
inactive: all other assays above

CC(C)[N+](=O)[O-]
not listed: [2] | [6]
inactive: all other assays above

COC(=O)Nc1cccc(OC(=O)Nc2cccc(C)c2)c1
inactive: [1] | [2] | [10] | [7] | [8] | [9]

c1csc(-c2ccc(-c3cccs3)s2)c1
active: [6] 3.59 µM
not listed: [10]
inactive: all other assays above

Cc1ccc2nc3sc(=O)sc3nc2c1
active: [4] 6.47 µM | [7] 25 µM | [8] 12.2 µM
not listed: [2]
inactive: all other assays above

Cc1ccccc1OP(=O)(Oc1ccccc1C)Oc1ccccc1C
active: [6] 26.7 µM
not listed: [4] | [10]
inactive: all other assays above

CNC(=O)CSP(=O)(OC)OC
not listed: [2] | [8]
inactive: all other assays above

CCCCOC(C)=O
active: [7] 100 µM
inactive: [1] | [2] | [3] | [4] | [10] | [5] | [7] | [8] | [9]

COC(F)(C(F)(F)C(F)(F)F)C(F)(C(F)(F)F)C(F)(F)F (stereo unspecified)
inactive: all assays above

CCN(N=O)C(N)=O
not listed: [3] | [6] | [10]
inactive: all other assays above

O=S(=O)(C(Cl)(Cl)Cl)C(Cl)(Cl)Cl
active: [9] 17.9 µM
not listed: [3] | [4]
inactive: all other assays above

CN(N=O)C(N)=O
not listed: [2] | [7]
inactive: all other assays above

CCOP(=S)(OCC)SCS(=O)(=O)C(C)(C)C
active: [2] 34.1 µM | [3] 53.5 µM
inactive: [1] | [10] | [5] | [6] | [9]

CCOC(=O)C(SP(=S)(OC)OC)c1ccccc1 (stereo unspecified)
active: [1] 30.7 µM
not listed: [4] | [7] | [10]
inactive: all other assays above

Nc1ccc(N)cc1
not listed: [6]
inactive: all other assays above

Brc1ccc(Oc2c(Br)cc(Br)cc2Br)c(Br)c1
inactive: all assays above

O=C(Nc1ccc(Br)cc1)c1cc(Br)cc(Br)c1O
active: [9] 2.27 µM
inactive: all other assays above

COc1nn(C(=O)NS(=O)(=O)c2ccccc2OC(F)(F)F)c(=O)n1C
inactive: [1] | [2] | [4] | [10] | [5] | [9]
